This is an account of results in PubChem BioAssay.

The nature of this experiment: small-molecule microarray binders of probe aEGFR, primary screen, biochemical, biotinylated probe, 635/667 nm fluorescence (AID 1097).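 Note: probe is a biotinylated anti-EGFR antibody binding compounds printed on slides; score combines fluorescence near 667 nm and signal to noise of each spot.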 Conditions: higher = more signal.
`COC(=O)[C@@]1(Cc2ccc(F)cc2)[C@H]2c3cc(C(=O)N(C)C)n(CCc4ccc(O)c(O)c4)c3C[C@H]2CN1C(=O)c1ccccc1` had a composite z-score of 0.253.

On to `[N-]=[N+]=Nc1ccccc1C[C@]1(C(=O)N2CCOCC2)N=C(c2ccc(OCCCO)cc2)O[C@H]1c1ccccc1N=[N+]=[N-]`, for which the composite z-score was -0.0211.

The compound `COCCOC(=O)N1C(=O)[C@@]2(c3cc(C#CCCO)ccc31)[C@H](c1ccc(OCCO)cc1)N1[C@H](c3ccccc3)[C@H](c3ccccc3)OC(=O)[C@H]1[C@@H]2C(=O)N1CCCCCCC1` came in with a composite z-score of 0.611.

Turning to `COC(=O)C(CC#Cc1ccc2c(c1)[C@]1(C(=O)N2)[C@H](c2ccc(OCCO)cc2)N2[C@H](c3ccccc3)[C@H](c3ccccc3)OC(=O)[C@H]2[C@@H]1C(=O)N1CCCCCCC1)C(=O)OC`, the composite z-score turned out to be 1.17.

Turning to `O=C1C[C@@](C(=O)O)(c2ccc([N+](=O)[O-])cc2)[C@@H](c2ccc(CO)cc2)N1C1CCCCC1`, the composite z-score is -0.0409.

Turning to `C=CC[C@]1(C(=O)NCC(O)CO)COC(c2ccc(OCCCO)cc2)=N1` (stereo not given in full), the composite z-score was 0.0444.

The compound `C=C(COC)C(=O)CC[C@H](OC(=O)c1cccnc1)c1ccc(OCCO)cc1` returned a composite z-score of -0.113.

As to `C=CCNC(=O)[C@H]1[C@@H]2C(=O)O[C@@H](c3ccccc3)[C@@H](c3ccccc3)N2[C@@H](c2ccc(OCCO)cc2)[C@]12C(=O)Nc1ccccc12`, the composite z-score is -0.194.

`C=CC1c2cc(O)c(OC)cc2CCN1C` (stereo not given) came in with a composite z-score of -0.135.

For the compound `CC1CC/C=C\[C@H]2OC34C=CCN(c5ccc(Cl)cc5)C(=O)[C@H]3N(CCCCCCO)C(=O)[C@]4(C)C2C(=O)O1` (stereo not given in full), the composite z-score is -0.314.
